Among all 150,000 compounds or so, about 540 (0.36%) showed an effect of 50% or more. For the sample, strong results were picked, then their nearest neighbours and some compounds at random.
test system: Plasmodium falciparum; assay: Primary screen in NF54 nanoGlo assay, in single point, at 2uM, 72h; a lower Z score goes with more inhibition; format: functional, Erythrocyte; settings: timepoint 72 hour

| Compound | % Inhibition | Z score |
| --- | --- | --- |
| COc1ccc(OC)c(-n2c(-c3ccccc3)cc(C(=O)N3CCN(Cc4ccccc4)CC3)c2C)c1 | -8% | 1.09 |
| O=C(Nc1onc2c1CCC2)c1ccc2ccccc2c1 | 76% | -8.19 |
| CC[C@H]1CN(Cc2cccn2-c2nccs2)CCN1C | -2% | 0.41 |
| Cc1cc(N2CCOC[C@@H](O)C2)nc(Nc2cccc(O)c2)n1 | -4% | 0.39 |
| CN1CCC(NC(=O)NCC2(CO)CCC2)C1c1ccccc1 (centres undefined) | -12% | 2.33 |
| CCCc1nnsc1C(=O)N1CCc2nc(NC(=O)OCC)sc2C1 | -5% | 1.08 |
| Cc1ccc(S(=O)(=O)c2c(NS(=O)(=O)c3ccc(F)cc3)n(C[C@H]3CCCO3)c3nc4ccccc4nc23)cc1 | 6% | -0.71 |
| CCOc1ccc(NC(=O)Cc2c(O)nc3ccccc3c2O)cc1 | -9% | 1.39 |
| CCn1ccc(C(=O)N[C@H]2CCOC[C@@H]2OC)n1 | -7% | 0.83 |
| CCCc1nc(NC[C@H]2CC[C@H](CO)CC2)no1 | -12% | 1.18 |
| COCCN1C(=O)[C@@H]2C(Cc3ccc(O)cc3)NC3(C(=O)Nc4c(C)cc(C)cc43)[C@@H]2C1=O (some centres undefined) | -3% | 0.41 |
| Cc1nc(CCNc2nc(-c3ccccn3)nc3c2CCNCC3)no1 | -2% | 0.27 |
| Cc1ccc(-n2nnnc2C2(NC(C)C)CCCC2)cc1 | -3% | 0.43 |
| O=S1(=O)CCC(CNC2CCc3ccc(F)cc32)C1 (centres undefined) | -8% | 1.29 |
| Cn1nc(-c2nc(-c3cccc(F)c3)no2)c2c1CCN(C(=O)c1ccccn1)C2 | 12% | -1.38 |
| Cc1ccc(N2CCC(NCCCn3cccn3)CC2)cc1Cl | -5% | 0.81 |
| Cc1cc(C2CCC(C(=O)NCC3CC3)CN2C(=O)NC(C)C)ccc1F (centres undefined) | 0% | 0 |
| CCc1ccccc1S(=O)(=O)NC[C@H](C(=O)O)C(C)C | 2% | -0.45 |
| COCc1ncc(C)n1CC1CN(C(=O)CCc2ccccc2)C1 | -10% | 1.37 |
| Cc1ccc(NC(=O)Cn2cc(S(=O)(=O)N3CCCCCC3)ccc2=O)c(C)c1 | -2% | 0.3 |
| O=C(Nc1nncs1)c1occc1-c1ccccc1 | -6% | 0.51 |
| CN1C[C@@H](N)C[C@H]1c1nc(COc2ccc(F)cc2)nn1CC(F)(F)F | 1% | -0.2 |
| Cc1ccc(CNC(=O)CCNc2c(-c3cccc(F)c3)nc3cnccn23)o1 | -18% | 2.57 |
| O=C(NCC(O)c1ccccc1Cl)C1CCCN1 (centres undefined) | 1% | -0.1 |
| O=C(NC[C@]12C[C@H]1COC21CCC1)c1ncoc1-c1ccon1 | 5% | -0.99 |
| CCNCc1cccc(Cl)c1Cl | 4% | -0.5 |

| Compound | % Inhibition | Z score |
| --- | --- | --- |
| O=C(ON1C(=O)CCC1=O)c1cc2ccccc2[nH]1 | 61% | -0.88 |
| O=C(NC(C1CC1)C1CC1)c1coc(COc2cccc(F)c2)n1 | -6% | 1.01 |
| COc1cc2ncc3c(-c4ccc(C)c(C)c4)n[nH]c3c2cc1OC | 51% | -4.04 |
| CCn1cc(-c2cccc(C(=O)N[C@@H](C)c3nc(C)sc3C)c2)cn1 | -4% | 0.85 |
| c1ccc([C@@H]2CN(C3CC3)CC3(CCN(Cc4ccncc4)CC3)C2)cc1 | -1% | 0.23 |
| N#C[C@@]1(c2ccccc2OCc2ccccc2)CCC(=O)N1Cc1ccccc1 | -10% | 1.37 |
| COc1cccc(CN2CC[C@H]3C(=O)NCCCCCCN(Cc4ccncc4)[C@@H]3C2)n1 | -5% | 0.65 |
| CC(C)c1cc(=O)[nH]c(-n2nc(C3CC3)cc2NC(=O)c2ccc(F)cc2)n1 | 90% | -16.95 |
| NC(=NCCOc1ncc(Cl)cc1Cl)N1CCOCC1 | -11% | 1.79 |
| COc1ccc(Cn2nnc3cc(C(=O)Nc4ccc(C)cc4C)ccc32)cc1 | -2% | 0.34 |
| C[C@@H](C(=O)NC(C)(C)c1noc(C(N)=O)n1)c1ccccc1 | 2% | -0.23 |
| Cc1noc(C)c1CN1C(=O)NC2(CCCCC2)C1=O | -2% | 0.32 |
| COc1cccc(N2CCC(N3CCC4(CC3)CNC(=O)O4)CC2)c1 | -2% | 0.35 |
| Cc1cccc(-n2c(=O)[nH]c3nc(N4CCCC4)ncc3c2=O)c1C | -4% | 0.62 |
| CC(C)(C)C1CCC(O)(CNC(=O)NC2CCC(O)CC2)CC1 (centres undefined) | 0% | -0.1 |
| CCn1nc(-c2ccc(OC)cc2F)cc1C(=O)NCCN1CCCCC1 | -17% | 2.1 |
| Cc1ccc(C2=C[C@@H](c3ccc(C)cc3)n3nc(NC(=O)c4cccc(Cl)c4)nc3N2)cc1 | 16% | -2.03 |
| Cc1nc(NC(=O)CC2=CCCCC2)n(C)n1 | 5% | -0.53 |
| O=c1c2ccoc2ccn1Cc1ccc(OC(F)F)cc1 | -8% | 0.89 |
| Cc1cc2nc[nH]c2c(NC(=O)CCc2cc3n(n2)CCNC3)c1C | -7% | 1.44 |
| CC(C)c1nccn1CCC(=O)Nc1ncn(C2CCCCC2)n1 | 50% | 1.4 |
| COc1ccc(C(=O)N2c3ncnn3C(c3ccccc3)CC2c2ccc(C)cc2)cc1OC (centres undefined) | 76% | -10.75 |
| Fc1ccc(Cc2nnc3n2CCCC3)cc1 | 3% | -0.52 |
| Cc1ccc[n+](Cc2ccc3ccccc3n2)c1 | 59% | -7.89 |
| Cc1cccc(CNC(=O)[C@H]2CCN(c3cn[nH]c(=O)c3)C2)c1 | -12% | 1.58 |
| O=C(Nc1cccnc1)c1cccc(Oc2cccc(C(F)(F)F)c2)c1 | -13% | 1.85 |
